# MITF inhib – blocks MITF activity; TRPM1 promoter luciferase, luminescence, 24 h; inhibition, % (no concentration beside the values); 37,000 compounds, 0.28% hits; AID 2240; in the data active = inhibition above about 85%; inconclusive = no clear call, values can overlap the other calls; inactive = below about 68%;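 note: human melanocyte line stably carrying TRPM1 promoter luciferase reporter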
# Hedgehog inh – blocks Sonic Hedgehog signaling; inhibition, % (concentration not given with the values); AID 2313; 22,000 compounds, 2.1% hits; Shh-LIGHT2 Gli-luciferase reporter, 30 h;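 active = mean inhibition across valid replicates above about 65%, limit read from the data; inconclusive = mean under the limit, yet half or more replicates past it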;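 note: pathway switched on by Shh-conditioned medium diluted 1 in 25 in low serum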
# BJeLR viability – compounds reducing viability of BJeLR cells. BJeLR fibroblasts viability, CellTiterGlo ATP luminescence, 48 h; HRASV12, hTERT and SV40 LT/ST transformed. viability loss activity score, % (concentration not given with the values). 30,000 compounds, 0.64% hits; in the data active = viability loss activity score above about 50%; inconclusive = no clear call, values can overlap the other calls; inactive = below about 35%;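 note: higher score means fewer live cells and less ATP luminescence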
# Numbers stand for hits; i = inactive; ? = inconclusive; nt = no result shown. The entries come from a sample that favours hits as a whole.
SMILES,MITF inhib,Hedgehog inh,BJeLR viability
CN1CCc2c(-c3cccs3)nc(OCc3ccccc3Br)c(C#N)c2C1,i,65,i
CC1(C)CC[C@]2(C(=O)O)CC[C@]3(C)C(=CCC4[C@@]5(C)CC[C@H](O[C@@H]6O[C@H](CO)[C@@H](O)[C@H](O)[C@H]6O)[C@@](C)(CO)C5CC[C@]43C)[C@@H]2C1 (stereo partly drawn),nt,88,nt
Cc1cccc(-c2nnc(SCC(=O)N3CCCCC3C)o2)c1 (stereo not drawn),nt,nt,i
CCC1CN2CCc3cc(OC)c(OC)cc3[C@@H]2C[C@@H]1C[C@H]1NCCc2cc(OC)c(OC)cc21 (stereo partly drawn),nt,nt,86
CC1CC(=O)N(c2ccc(OC(F)(F)F)cc2)C1=O (stereo not drawn),nt,nt,i
O=C(NCCc1ccccc1)c1nnc(-c2ccccc2)o1,nt,nt,i
CCn1c(=O)cc(OCC(=O)NC2CCCC2)c2ccccc21,nt,nt,i
CC1=Nc2ccccc2/C1=C\c1sc(=O)n(-c2ccccc2)c1O,nt,nt,i
C=CCSc1ncnc2c1sc1nc(N3CCOCC3)c3c(c12)CCCC3,nt,nt,i
O=C(Oc1cccc2cccnc12)c1cn(-c2ccccc2)nc1-c1ccccc1,nt,nt,i
Cc1[nH]c2ccccc2c1Sc1ccccc1,i,71,i
COc1ccc(S(=O)(=O)Nc2ccc3c(c2)C(=O)N([C@H](C)CO)C[C@H](C)[C@@H](CN(C)C(=O)Nc2ccc(F)cc2)OCCCC[C@@H](C)O3)cc1,i,74,nt
Cc1nnc2c(Nc3ccc4c(c3)OCO4)nc3ccccc3n12,nt,nt,i
COc1ccc(C[C@H](N)C(=O)N[C@@H]2[C@@H](CO)OC(n3cnc4c(N(C)C)ncnc43)[C@@H]2O)cc1 (stereo partly drawn),106,93,i
CC(=O)N[C@H]1[C@H](O[C@H]2CC[C@@]3(C)C(CC[C@]4(C)C3CC=C3[C@@H]5CC(C)(C)CC[C@]5(C(=O)O)CC[C@]34C)C2(C)C)O[C@H](CO[C@@H]2OC[C@H](O)[C@H](O)[C@H]2O[C@@H]2OC[C@H](O)[C@H](O)[C@H]2O)[C@@H](O)[C@@H]1O (stereo partly drawn),i,109,i
COc1cccc(NC(=O)C(C)Sc2nc(-c3ccccc3)cc(C(F)(F)F)n2)c1 (stereo not drawn),nt,nt,i
Cc1ccc(S(=O)(=O)/C=C/C#N)cc1,89,98,nt
Cc1[nH]c2ccccc2c1C(c1c(C)[nH]c2ccccc12)C(C)C,i,i,i
CCCC(=O)N1CCc2cc(OC)c(OC)cc2C1COc1ccc(OC)cc1 (stereo not drawn),nt,nt,i
Cc1noc(-c2ccccc2)c1NC(=O)N1CCOCC1,nt,nt,i
Cc1ccc(S(=O)(=O)N(C)C[C@H]2Oc3c(NC(=O)NC4CCCCC4)cccc3C(=O)N([C@H](C)CO)C[C@H]2C)cc1,i,i,i
Cc1ccc(S(=O)(=O)N(C)C[C@@H]2Oc3c(NC(=O)NC4CCCCC4)cccc3C(=O)N([C@@H](C)CO)C[C@@H]2C)cc1,i,100,i
Cc1cc(C)c(-n2c(SCC(=O)Nc3ccccc3Cl)n[nH]c2=O)c(C)c1,nt,nt,i
C[C@H]1CN([C@@H](C)CO)C(=O)c2cccc(NC(=O)NC3CCCCC3)c2O[C@@H]1CN(C)S(=O)(=O)c1ccc(Cl)cc1,i,i,i
O=C1/C(=C/c2cccc(F)c2)CS/C1=C\c1cccc(F)c1,nt,nt,i
SMILES,MITF inhib,Hedgehog inh,BJeLR viability
CC(=O)O[C@@H]1C=C[C@@]2(C)C(C[C@@H](OC(C)=O)[C@@]3(C)C4=CC(=O)O[C@@H](c5ccoc5)[C@]4(C)CCC23)C1(C)C (stereo partly drawn),91,i,i
O=c1oc(-c2ccccn2)nc2ccccc12,i,i,i
O=C(Nc1ccc(S(=O)(=O)N2CCCC2)cc1)c1ccc(COc2ccc3c(c2)CCC3)cc1,nt,nt,i
CC1(C)CC[C@]2(C(=O)O)CC[C@]3(C)C(=CCC4[C@@]5(C)CC[C@H](O[C@@H]6O[C@H](C(=O)O)[C@@H](O[C@@H]7OC[C@@H](O)[C@H](O)[C@H]7O)[C@H](O)[C@H]6O)C(C)(C)C5CC[C@]43C)C2C1O (stereo partly drawn),i,i,i
Cc1cccn2c(=O)c3cc(C(=O)NCCN4CCOCC4)c(=N)n(C(C)C)c3nc12,nt,nt,i
CCCc1nnc(/N=C/c2cc(-c3ccccc3)oc2O)s1,nt,nt,i
CC(=O)O[C@@H]1CC2C(C)(C)C(=O)C=C[C@]2(C)C2CC[C@@]3(C)[C@H](c4ccoc4)OC(=O)[C@H]4O[C@]43[C@@]21C (stereo partly drawn),i,i,i
CC1=Nc2cc(C(=O)N(C)Cc3ccccc3)ccc2Sc2ccc(Cl)cc21,nt,nt,i
CC1(C)CC[C@]2(C(=O)O[C@@H]3O[C@H](CO)[C@@H](O)[C@H](O)[C@H]3O)CC[C@]3(C)C(=CCC4[C@@]5(C)CC[C@H](OC6O[C@H](CO)[C@@H](O)[C@H](O[C@@H]7O[C@H](CO)[C@@H](O)[C@H](O)[C@H]7O)[C@H]6O)C(C)(C)C5CC[C@]43C)[C@@H]2C1 (stereo partly drawn),nt,i,nt
O=C1CC(c2ccco2)Cc2nc(NC3CC3)ncc21 (stereo not drawn),nt,nt,i
C[C@@H]1CCCCO[C@H](CN(C)Cc2ccccc2)[C@@H](C)CN([C@H](C)CO)C(=O)c2cc(NC(=O)Nc3ccc(F)cc3)ccc2O1,i,67,nt
CCOC(=O)c1cnc2c(c(C)nn2C)c1Sc1nnc(SC)s1,i,84,i
